Most compounds without a hit are left out; they make up all but 19% or so of the library.
TDP1 cell CPT: DT40-hTDP1 cell growth loss with CPT. chicken DT40 Tdp1-/-;hTDP1 cells + 20 nM CPT, ATP luminescence, 48 h. Potency, µM (top dose mostly 46.2 µM), most hits filed as inhibitors. 420,000 tested, 12% active; note: nearly all actives have a fitted effect of over 55% in size
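Chicken DT40 Tdp1-/- cells complemented with human TDP1, 400 cells/well, exposed to compounds plus 20 nM camptothecin for at least 48 h at 37 C; viability read as ATP content by CellTiter-Glo luminescence.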
HT1080NT lethal: kills 2HG-producing HT-1080-NT fibrosarcoma cells; Potency, µM (series often up to 46.1 µM), hits mostly cytotoxic; HT-1080-NT fibrosarcoma viability, CellTiter-Glo ATP luminescence, 48 h; 360,000 tested, 1.6% active; AID 686970;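 note: NT is the 2HG producing partner of a matched IDH1 knockdown line; nearly all actives have a fitted effect of over 55% in size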
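Luminescent CellTiter-Glo readout after 48 hours of compound exposure at 37 degrees C defined viability of HT-1080-NT cells. Activity was normalized to DMSO wells and cell-free media wells; concentration-response curves were fitted and assigned curve classes.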
TDP1 cell noCPT: qHTS for Inhibitors of human tyrosyl-DNA phosphodiesterase 1 (TDP1): qHTS in cells in absence of CPT | DT40 Tdp1-/- hTDP1 cells, no CPT, ATP luminescence, 48 h | Potency, µM (doses to about 46.2 µM), hits mostly inhibitors | 420,000 tested, 15% active | AID 686978, 2013; note: nearly all actives have a fitted effect of over 55% in size
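Seeded 400 DT40-hTDP1 cells/well (vehicle DMSO, no 20 nM CPT); pinned compounds; ≥48 hr at 37 °C; CellTiter-Glo luminescence as viability measure.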
HT1080 IDH1KD tx: HT-1080 IDH1 knockdown cell toxicity (counter line). 360,000 tested, 2% active. HT-1080 IDH1 knockdown viability, ATP luminescence, 48 h. AID 686971. Potency, µM (doses to about 46.1 µM), actives largely listed as cytotoxic
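IDH1KD HT-1080 cells, 750/well, RPMI + 5% FBS; compound pinned after 2 h settling; 48 h, 37 °C; CellTiter-Glo luminescence; % activity normalised to DMSO and no-cell wells; curves fitted, classed by r2 and efficacy.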
IL-1B inflam inh: inhibitors of inflammasome signaling (IL-1 beta secretion). 360,000 tested, 4.7% active. THP-1 LPS/ATP IL-1B secretion, AlphaLISA, 16 h; active compounds read low. activity change, % at 57.5 µM. AID 743279; in the data active = activity change below about -50%; inconclusive = mostly about -30% to -49%
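Secreted IL-1B measured by AlphaLISA bead assay after 16 h compound exposure of THP-1 cells; compounds (final up to 57.5 uM) added 1 h before LPS (250 ng/mL) and ATP (1.25 mM) stimulation; lower signal means less secretion.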
Each line names hits and unclear results; the compound was inactive in the other large screens. Unless noted, calls come from the whole dose curve; as a rule, active = well fitted curve in the direction sought with a large enough effect; inconclusive = small, poorly fitted or top-dose-only effect, or another doubt; inactive = no such curve, though single readings can be large; an effect the other way counts as inactive or inconclusive.

CC12CCC(C(=O)N(CC(O)CN3CCCCCC3)C1=O)C2(C)C (centres undefined)	none
COC(=O)C(Cc1c[nH]c2ccccc12)NC(C)=O (centres undefined)	none
CCOc1ccccc1CNC(=O)c1nn(C)c2c1CS(=O)(=O)c1ccccc1-2	TDP1 cell CPT 18.4µM, TDP1 cell noCPT inconclusive
COc1ccc(-c2nc3ccc(C)cn3c2NCc2ccccc2)cc1SC1CCCCC1	TDP1 cell CPT 13µM, HT1080NT lethal inconclusive, TDP1 cell noCPT 23.1µM, HT1080 IDH1KD tx inconclusive
Cc1cccc(NC(=O)C2CCCN(S(=O)(=O)c3cnc[nH]3)C2)c1C (centres undefined)	none (no result: HT1080NT lethal, HT1080 IDH1KD tx, IL-1B inflam inh)
Cc1cccc(OCc2nc(-c3ccccn3)n[nH]2)c1	TDP1 cell CPT 21µM, TDP1 cell noCPT 15µM
Nc1ccc2nc(NC(=O)C3CCCCC3)sc2c1	TDP1 cell CPT inconclusive, IL-1B inflam inh inconclusive
CC(=O)c1c(C)[nH]c(C(=O)CSc2nnc(NC3CC3)s2)c1C	TDP1 cell CPT inconclusive, TDP1 cell noCPT 15µM
COC(=O)C(Cc1ccccc1)NC(=O)c1cc(=O)[nH]c2ccccc12 (centres undefined)	TDP1 cell CPT inconclusive, IL-1B inflam inh -102.6
COc1ccc(-c2ccc(CN3C(CC(C)C)C(=O)N(Cc4cn(Cc5ccco5)nn4)CCS3(=O)=O)cc2)cc1OC (centres undefined)	TDP1 cell CPT inconclusive, TDP1 cell noCPT 16µM
O=C(c1ccncc1)N1CCC2(CC1)CN(c1ccc(-c3ccccc3)cc1)C2	TDP1 cell CPT inconclusive, TDP1 cell noCPT 7.3µM (no result: HT1080NT lethal, HT1080 IDH1KD tx, IL-1B inflam inh)
CC1(C)c2ccccc2-n2c1cc1oc(=O)cc(O)c1c2=O	TDP1 cell CPT inconclusive, TDP1 cell noCPT 21µM
CCOC(=O)c1c(S(=O)(=O)NCC(=O)Nc2ccc(C)c(N(C)C)c2)c(C)n(C)c1C	none (no result: HT1080NT lethal, HT1080 IDH1KD tx, IL-1B inflam inh)
CCc1ccc(/C(C)=N/Nc2cc(Cl)nc(C)n2)cc1	TDP1 cell CPT 23.1µM, HT1080NT lethal inconclusive, TDP1 cell noCPT inconclusive, HT1080 IDH1KD tx inconclusive
O=C(CCn1c(=S)oc2ccccc21)Nc1cc([N+](=O)[O-])ccc1F	none
O=S(=O)(c1ccccc1Br)N1CCN(c2nc(-c3ccccc3)nc3ccccc23)CC1	TDP1 cell CPT inconclusive, TDP1 cell noCPT 14µM (no result: HT1080NT lethal, HT1080 IDH1KD tx, IL-1B inflam inh)
CCn1c(CC(=O)Nc2ccccc2Cl)nnc1SCC(=O)NC1CCCC1	none
COc1ccccc1N1CCN(Cc2cc3c(cc2O)OCO3)CC1	none
COc1ccc(N(CC(=O)NCc2ccc(F)cc2)C(=O)c2snc(C(N)=O)c2N)cc1	none
O=C(CSc1nc(C2CCCCC2)nc2ccccc12)NCc1ccco1	TDP1 cell CPT inconclusive, HT1080NT lethal inconclusive, TDP1 cell noCPT 20.6µM, IL-1B inflam inh -81.8
COC(=O)CCNC(=O)c1ccc2nc(Cc3ccc(OC)c(OC)c3)oc2c1	TDP1 cell CPT inconclusive
CCn1cc(/C=C(\NC(=O)c2cc(OC)c(OC)c(OC)c2)C(=O)NCCCn2ccnc2)c2ccccc21	TDP1 cell noCPT inconclusive (no result: HT1080NT lethal, HT1080 IDH1KD tx, IL-1B inflam inh)
COc1ccc(C(=O)c2c(C)oc3ccc(O)c(CN4CCOCC4)c23)cc1	TDP1 cell CPT inconclusive, TDP1 cell noCPT 18µM
Cc1sc2nc(CN(C(=O)NC3CCCCC3)C3CCCCC3)[nH]c(=O)c2c1C	TDP1 cell CPT 18.4µM, TDP1 cell noCPT 20.6µM
O=C(Nc1nc(-c2ccc(Cl)s2)cs1)c1ccco1	TDP1 cell CPT inconclusive, TDP1 cell noCPT inconclusive, IL-1B inflam inh -84.1
Cc1ccc2nc(SCC(=O)Nc3ccc(C)c([N+](=O)[O-])c3)[nH]c2c1	TDP1 cell CPT inconclusive
CN(C)CCN(Cc1ccc(Cl)cc1)c1ccccn1	TDP1 cell CPT inconclusive, TDP1 cell noCPT inconclusive, HT1080 IDH1KD tx inconclusive
CCOC(=O)c1nn(-c2ccccc2)c2nnc(Cc3ccccc3)c(=O)n12	none
CCC(=O)c1ccc(N2CCCCC2)c(F)c1	none
CCSc1nc2nccnc2c(=O)[nH]1	none

Assay outcomes: PubChem, National Center for Advancing Translational Sciences (NCATS)
